Assay outcomes (PubChem)
This is a sample that favours compounds with a hit; in the whole collection about 18% have one here.
TDP1 inh: inhibitors of human tyrosyl-DNA phosphodiesterase TDP1; Q9NUW8; recombinant TDP1, AlphaScreen DNA substrate cleavage; Potency, µM (series often up to 130 µM), for inactives: at the highest dose activity change, negative = inhibition, actives largely listed as inhibitors; actives 0.28% (n = 350,000); AID 485290; note: nearly all actives have a fitted effect of over 40% in size
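Recombinant human Tdp1 (E. coli-expressed, 1 nM final) preincubated with compounds 15 min at room temperature, then 5'-biotin/3'-phosphotyrosine-FITC DNA substrate (15 nM final) added for 5 min. AlphaScreen beads (10 ug/ml final) added 10 min; cleavage lowers signal.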
DT40 TDP1 no CPT: qHTS for Inhibitors of human tyrosyl-DNA phosphodiesterase 1 (TDP1): qHTS in cells in absence of CPT; DT40 Tdp1-/- hTDP1 cells, no CPT, ATP luminescence, 48 h; Potency, µM (doses to about 46.2 µM), without a hit: at the top dose activity change, negative = growth inhibition, usual class: inhibitors; actives 15% (n = 420,000); AID 686978, 2013; note: nearly all actives have a fitted effect of over 55% in size
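Compound effects on proliferation are scored in DT40 Tdp1-/-;hTDP1 cells in the absence of CPT. ATP levels (CellTiter-Glo luminescence) are recorded after a ≥48 hr, 37 °C incubation.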
DT40 TDP1 CPT: growth inhibition of DT40 Tdp1-/-;hTDP1 cells with camptothecin (screen for TDP1 inhibitors) | chicken DT40 Tdp1-/-;hTDP1 cells + 20 nM CPT, ATP luminescence, 48 h | Potency, µM (doses to about 46.2 µM), for the others: top-dose activity change, negative = growth inhibition, hits mostly inhibitors | actives 12% (n = 420,000); note: nearly all actives have a fitted effect of over 55% in size
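Chicken DT40 Tdp1-/- cells stably complemented with human TDP1 were seeded at 400 cells/well in medium containing 20 nM camptothecin, exposed to pin-transferred compounds, and grown at 37 °C for at least 48 hr. Viability was read as ATP luminescence.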
VDR inh: vitamin D3 receptor (human) inhibition. P11473. VDR-SRC2-3 peptide fluorescence polarization, 2 h. Potency, µM, for the others: max response, negative = inhibition, usual class: inhibitors. actives 0.93% (n = 400,000)
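Two reagent solutions held at 4 deg C in the dark were dispensed, compounds pinned at 23 nl, and the mixture incubated 2 h at room temperature. Read-out: fluorescence polarization of VDR–SRC2-3 peptide binding.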
PLK1 PBD inh: PLK1 (human) polo-box domain binding inhibition; Plk1 PBD binding of FITC phosphopeptide, fluorescence polarization; Potency, µM, for the others: max response, negative = inhibition, usual class: inhibitors; actives 2.8% (n = 360,000); note: series mostly up to about 57 µM; nearly all actives have a fitted effect of over 65% in size
GCN5L2 inh: blocks human GCN5L2 histone acetyltransferase | Q92830 | GCN5L2 HAT assay, ThioGlo1 CoA-SH fluorescence | Potency, µM (highest dose often 58.9 µM), inactives show at the top dose activity change, negative = inhibition, most hits filed as inhibitors | actives 0.21% (n = 390,000)
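GCN5L2 (20nM final) in 50mM HEPES, 0.1mM EDTA pH 7.5, 0.01% Tween-20 was preincubated 15 min at room temperature with compound, then given ThioGlo1 (50uM), H3(1-25) peptide (75uM) and acetyl-CoA (70uM); CoA-thiol fluorescence (Ex340/Em540) was read at 0 and 20 min.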
Numbers without * were called inactive; ? = inconclusive; · = no result given; ! = a repeat was not active; [ ] = another dose, or the depositor's remark. Calls come from the whole dose curve; as a rule, active = well fitted curve in the direction sought with a large enough effect; inconclusive = small, poorly fitted or top-dose-only effect, or another doubt; inactive = no such curve, though single readings can be large; an effect the other way counts as inactive or inconclusive. % is set by controls: 0 for no effect and ±100 for the full control effect; potency is the fitted concentration of half-maximal effect.

SMILES	TDP1 inh	DT40 TDP1 no CPT	DT40 TDP1 CPT	VDR inh	PLK1 PBD inh	GCN5L2 inh
Cc1ccc2[nH]c(C)c(/C=C/c3cc[n+](C)cc3)c2c1	·	2.6µM*	3.3µM*	-25%	94%	-9%
O=C(CN1CCN(Cc2ccccc2)CC1)Nc1cccc(C(F)(F)F)c1	-2%	-5%	-20%	-16%	-3%	-4%
Cc1ccc(S(=O)(=O)c2nnn3c2nc(N2CCN(c4ccccc4F)CC2)c2ccccc23)cc1C	7%	1%	-4%	2%	·	-14%
CC(C)(C)c1ccccc1NC(=O)Nc1nc(C(N)c2ccccc2Cl)cs1 (stereo not drawn)	·	?	?	·	-3%	·
COc1ccc(CNC(=O)c2c3c(nc4ccccc24)C(=O)N(C2CCCCC2)C3)c(OC)c1	3%	3%	-2%	-8%	·	-5%
Cn1cc(CC(=O)NCc2ccc(F)cc2)c2ccccc21	·	-6%	1%	-7%	5%	53%
O=C(C1CCN(S(=O)(=O)c2cccc3nsnc23)CC1)N1CCCCC1	3%	15%	-19%	-4%	3%	-14%
CCOC(=O)c1c(NC(=O)c2ccc(S(=O)(=O)N(CC(C)C)CC(C)C)cc2)sc2c1CCN(C(=O)OCC)C2	3%	0.0073µM*	-34%	19%	·	-5%
C[C@H](NC(=O)c1ncn2c1C(=O)N[C@@H](C)C2)C(=O)OC(C)(C)C	·	-10%	2%	·	-4%	·
CC(C)Cc1ccc(-c2cc3nc(NCCOc4ccccc4)ccn3n2)cc1	·	?	?	·	7%	·
Cc1ccc(CN2CC(C(=O)N(CC(C)C)c3c(N)n(Cc4ccccc4)c(=O)[nH]c3=O)CC2=O)cc1 (stereo not drawn)	·	4%	-2%	-4%	-1%	·
Cc1ccccc1NC(=O)c1sc2nc(-c3ccncc3)ccc2c1N	·	16µM*	-88%	-19%	·	-9%
C/C(Cl)=C/Cc1c(C)[nH]c2c(ccc3ccccc32)c1=O	·	23µM*	?	-4%	-2%	-6%
CCC1(O)CC2CN(CCc3c([nH]c4ccccc34)C(C(=O)OC)(c3cc4c(cc3OC)N(C=O)C3C(O)(C(=O)OC)C(OC(C)=O)C5(CC)C=CCN6CCC43C65)C2)C1 (stereo not drawn)	·	0.15µM*	0.092µM*	-5%	5%	·
CCO[C@@H]1OC(C(=O)N2CCCCCCC2)=C[C@H](c2cn(C(C)=O)c3ccccc23)[C@H]1CCCO	6%	?	16µM*	-10%	-16%	-4%
CCCCC(=O)Nc1ccc(C(=O)NNC(=S)NC(=O)c2ccco2)cc1	3%	23µM*	13µM*	-19%	-4%	-5%
COc1ccc(NC(=O)Cn2nnc(C(=O)NCc3ccc4c(c3)OCO4)c2N)cc1	-5%	-11%	-4%	-18%	-18%	-11%
Cc1ccccc1N/C(=N/S(=O)(=O)c1ccccc1)c1ccc(F)cc1	·	-13%	-25%	-16%	38µM*	-1%
CN(Cc1ccco1)c1ncnc2ccc(-c3ccc4c(c3)OCO4)cc12	4%	16µM*	18µM*	40µM*!	·	-6%
CCC12CN(C(=O)c3ccc(C)cc3)CC(CC)(CN(C(=O)c3ccc(C)cc3)C1)C2=O	0%	?	-6%	10%	-1%	-2%
CC1CCN(S(=O)(=O)c2ccc(NC(=S)NC(=O)c3ccc(Cl)cc3)cc2)CC1	2%	?	?	-3%	?	-1%
Cc1cc2ccccn2c1C(=O)c1ccc(Cl)c([N+](=O)[O-])c1	5%	?	21µM*	-3%	3%	-8%
Cc1nc(-n2nc(C)c(Cc3ccc(Cl)cc3)c2C)sc1C(=O)N1CCCCC1C (stereo not drawn)	-1%	?	-6%	11%	·	-9%
O=C(O)/C=C/C(=O)N1N=C(c2ccco2)CC1c1ccco1 (stereo not drawn)	·	-2%	-22%	-13%	-2%	-3%
Cc1cccc(NC(=O)COC(=O)c2c(-c3ccccc3)noc2C)c1	·	?	?	·	-8%	·
